High-throughput results deposited in PubChem BioAssay by National Center for Advancing Translational Sciences (NCATS).
Sampled rows, rich in hits. Any-hit rate of the full collection: about 20%.
Cycloheximide cs – Cycloheximide Counterscreen for Small Molecule Inhibitors of Shiga Toxin | cell reporter, cycloheximide protein synthesis inhibition counterscreen | max response, % | actives 12% (n = 300,000); in the data active = max response mostly above about 13%, no sharp cut-off; inactive = mostly below about 14%; note: read at 38.3 µM for the half of the compounds with a filed dose; 0% is about no effect
Pf growth 48h – Primary qHTS for delayed death inhibitors of the malarial parasite plastid, 48 hour incubation | P. falciparum luciferase growth in erythrocytes, 48 h | Potency, µM (series often up to 28.7 µM), for the others: at the top dose activity change, negative = inhibition, usual class: inhibitors | actives 5.9% (n = 310,000); note: potency is the fitted concentration of half-maximal effect; % is set by controls: 0 for no effect and ±100 for the full control effect
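Cell-based growth assay: transgenic P. falciparum expressing firefly luciferase, cultured in red cells within RPMI 1640 containing 0.5% w/v Albumax, 24 mM bicarbonate and gentamycin. A drop in luciferase activity indicates inhibition.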
HCMV antiviral – qHTS Assay for inhibitors of the human cytomegalovirus (HCMV). HFF cells, HCMV-luciferase reporter, 72 h; hits give low values. activity change, negative = inhibition, % at 57.5 µM. actives 4.5% (n = 410,000); in the data active = activity change below about -60%; inconclusive = no clear call, values can overlap the other calls; inactive = above about -39%; note: % is set by controls: 0 for no effect and ±100 for the full control effect
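HFF cells seeded 16 h at 37C, treated with compounds, infected with luciferase-reporter HCMV at MOI 1 PFU/cell; luciferase read at 72 h post infection, normalized to buffer-only and Salinomycin controls.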
Shiga toxin inh – A qHTS for Small Molecule Inhibitors of Shiga Toxin; AID 2315, 2010; Vero cells, Shiga toxin protein synthesis inhibition reporter; actives 9.2% (n = 290,000); inhibition, % at 38.7 µM; in the data active = inhibition mostly above about 28%, no sharp cut-off; inactive = mostly below about 43%; note: 0% is about no effect
Pf growth 96h – Primary qHTS for delayed death inhibitors of the malarial parasite plastid, 96 hour incubation | Potency, µM (titrated, usually from 28.7 µM), inactives show at the top dose activity change, negative = inhibition, most hits filed as inhibitors | P. falciparum luciferase reporter growth, 96 h | actives 6.9% (n = 320,000) | AID 504834, 2011; note: potency is the fitted concentration of half-maximal effect; % is set by controls: 0 for no effect and ±100 for the full control effect
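96 h incubation, 37 C, 5% CO2, of luciferase-reporter P. falciparum-infected RBCs (2% hematocrit, 0.05% parasitemia final) with test compounds; endpoint luminescence.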
Numbers without * were called inactive. Unless noted, calls come from the whole dose curve; as a rule, active = well fitted inhibition curve with a large enough effect; inconclusive = small, poorly fitted or top-dose-only effect, or another doubt; inactive = no such curve, though single readings can be large or run the other way.

For Fc1cccc(Cl)c1CSc1nnc(CNc2ccccc2)o1 the results were Cycloheximide cs 17*, Pf growth 48h 29%, HCMV antiviral 45, Shiga toxin inh 20 and Pf growth 96h 60%.
For O=C(NN=Cc1ccccc1Cl)c1ccccc1 the results were HCMV antiviral 83.
`CCOC(=O)c1c(NC(=O)c2cc3ccccc3c(=O)o2)sc2c1CCC(C(C)(C)C)C2` (centres undefined) gave HCMV antiviral 9.
For COc1ccc(Br)c(C(=O)Nc2cc3c(cc2N2CCCC2)n(C)c(=O)c(=O)n3C)c1 the results were HCMV antiviral 8.
For CCOc1ccc(C2CC(=O)Nc3c2c(=O)nc(SCc2ccccc2C)n3C)cc1OC (centres undefined) the results were HCMV antiviral -3.
Screening NC(=O)C1CCN(c2ncnc3c2cnn3-c2cccc(Cl)c2)CC1 returned HCMV antiviral 55.
For COc1ccc(N=Cc2sc(O)c3ccccc23)cc1 the results were Cycloheximide cs 66*, Pf growth 48h -91%, HCMV antiviral 264, Shiga toxin inh 87* and Pf growth 96h -21%.
Screening Cc1ccc(-c2noc(-c3ccccc3Br)n2)cc1 returned Cycloheximide cs 35*, Pf growth 48h 311%, HCMV antiviral 132, Shiga toxin inh 65* and Pf growth 96h 362%.
For COc1ccc(CC(=O)Nc2cccc(-c3nnc(-c4ccc(C)cc4)o3)c2)cc1OC the results were Cycloheximide cs 25*, Pf growth 48h inconclusive, HCMV antiviral -93*, Shiga toxin inh 44 and Pf growth 96h -13%.
COc1cccc(C(c2nnnn2Cc2ccco2)N2CCN(c3cccc(C)c3C)CC2)c1OC (centres undefined) was read as Cycloheximide cs 17, Pf growth 48h 9.3µM*, HCMV antiviral -4, Shiga toxin inh 58* and Pf growth 96h 8%.
For Cc1ccsc1-c1nc(CN2C[C@@H](C)O[C@@H](C)C2)c(C)o1 the results were Cycloheximide cs 1, Pf growth 48h -7%, HCMV antiviral -5, Shiga toxin inh -16 and Pf growth 96h -21%.
COc1ccc(NC(=O)Cn2nc(C)c3nn(-c4ccc(Cl)cc4)c(C)c3c2=O)cc1 was read as HCMV antiviral -26.
O=C(NNc1c2ccccc2nc2ccccc12)c1ccccc1Cl was read as Cycloheximide cs -2, Pf growth 48h inconclusive, HCMV antiviral -25, Shiga toxin inh 11 and Pf growth 96h inconclusive.
O=C(Nc1ccccc1C(=O)N1CCCCCC1)c1cccc(S(=O)(=O)N2CCOCC2)c1 was read as Cycloheximide cs -1, Pf growth 48h 12µM*, HCMV antiviral -13, Shiga toxin inh -1 and Pf growth 96h inconclusive.
Screening O=C(c1cc(S(=O)(=O)N2CCC3(CC2)OCCO3)ccc1F)N1CCCCC1 returned Cycloheximide cs 10, Pf growth 48h -3%, HCMV antiviral -3, Shiga toxin inh 2 and Pf growth 96h 34%.
O=C(Nc1c(C(=O)N2CCN(c3ccccc3F)CC2)oc2ccccc12)c1ccc(Br)o1 was read as HCMV antiviral -31.
CCOc1ccccc1NC(=O)NCc1ccc2c(c1)CCN2C(=O)c1ccccc1 was read as HCMV antiviral -82*.
`COc1ccc(SCC(CC(C)C)N2CCN(C)CCC2=O)cc1` (centres undefined) gave Cycloheximide cs 25* and Shiga toxin inh 53*.
`C/C(=N/NS(=O)(=O)c1ccccc1)c1c[nH]c2ccccc12` gave Cycloheximide cs 3, Pf growth 48h 17%, Shiga toxin inh -11 and Pf growth 96h inconclusive.
`COc1ccc(-c2cc(-c3c(O)c(OC)c4occc4c3OC)[nH]n2)cc1` gave Cycloheximide cs 21*, HCMV antiviral 113 and Shiga toxin inh 79*.
For COc1ccc([C@@H]2[C@@H](C(=O)N3CCOCC3)CC(=O)N2C(=O)CCc2ccccc2)cc1 the results were HCMV antiviral -7.
Cc1c(-c2nc(-c3ccc(C(F)(F)F)cc3)no2)n(C)oc1=O was read as Cycloheximide cs 70*, Pf growth 48h 175%, HCMV antiviral 220, Shiga toxin inh 129* and Pf growth 96h 126%.
CCn1c(SCC(=O)Nc2ccccc2)nc2c1c(=O)n(C)c(=O)n2C was read as Cycloheximide cs 1, Pf growth 48h 12%, HCMV antiviral 41, Shiga toxin inh -2 and Pf growth 96h 12µM*.
For CCC(C)(C)NS(=O)(=O)c1cc(-c2cc(C)no2)ccc1C the results were HCMV antiviral 0.
N/C(=N\OC(=O)c1ccc(Cl)cc1[N+](=O)[O-])c1ccccn1 was read as Cycloheximide cs 48*, Pf growth 48h -29%, HCMV antiviral -38, Shiga toxin inh 118* and Pf growth 96h -45%.
Screening COc1cccc(CNc2ccc([N+](=O)[O-])cc2Cl)c1O returned Cycloheximide cs 39*, Pf growth 48h -8%, HCMV antiviral -19, Shiga toxin inh 44 and Pf growth 96h -17%.
Screening CC(=O)c1c(C(C)=O)c(C)n(Cc2ccc(Cl)cc2)c1C returned Cycloheximide cs 1, HCMV antiviral -71*, Shiga toxin inh -18 and Pf growth 96h 1.5µM*.
CN(C)c1ccc(CNc2ccc3c(c2)ncn3C(C)(C)C)cc1 was read as Cycloheximide cs 28*, Pf growth 48h 13%, HCMV antiviral -40, Shiga toxin inh 58* and Pf growth 96h 18%.
For Cc1ccc(C(=O)CC2(O)C(=O)N(CCc3ccccc3)c3ccc(Cl)cc32)cc1 (centres undefined) the results were HCMV antiviral -104*.
For CCOc1ccc(NC(=O)CSc2nnc(N)s2)c([N+](=O)[O-])c1 the results were Cycloheximide cs 21, Pf growth 48h 6%, HCMV antiviral 25, Shiga toxin inh 18 and Pf growth 96h -28%.
For O=C(Nc1nc2c(Cl)cccc2s1)c1ccc(S(=O)(=O)N2CCc3ccccc32)cc1 the results were HCMV antiviral -29.
Screening Cc1ccc(N=Nc2[nH]c3ccccc3c2O)cc1 returned Cycloheximide cs 68*, Pf growth 48h 100%, HCMV antiviral 177, Shiga toxin inh 152* and Pf growth 96h 34%.
For Cc1[nH]c2ccc(Br)cc2c(=S)c1C/C=C/Cl the results were Cycloheximide cs -3, Pf growth 48h inconclusive, HCMV antiviral 6, Shiga toxin inh 12 and Pf growth 96h 8.3µM*.
`O=C(CSc1nnnn1Cc1ccccc1)Nc1cccc(F)c1` gave Cycloheximide cs -3, Pf growth 48h 40%, HCMV antiviral -25, Shiga toxin inh 35 and Pf growth 96h 14%.
For COc1ccc(C(=O)NCCCc2ccccc2)cc1 the results were HCMV antiviral 127.
